Holding throughout (experiment): NCI-60 one-dose screen, 48 h (100 = growth as untreated, 0 = no growth, -100 = all killed)
Holding throughout (conditions): 10 µM unless noted

Assay [1] has as its system NCI-H23 lung.
In assay [2] the test system is NCI-H226 lung.
Assay [3] relates to NCI-H322M lung.
Assay [4] concerns HOP-62 NSCLC.
Assay [5] deals with NCI-H460 lung.
Assay [6] relates to HOP-92 NSCLC.
Assay [7] has as its system NCI-H522 lung.
Assay [8] has as its system A549/ATCC NSCLC.
For assay [9], the system named is 786-0 renal.
Assay [10] concerns COLO 205 colon.

Where “and” joins values, the source holds several entries; their conditions need not be identical. Identical values can stand only once. This is part of a sample that, as a whole, favours compounds with a hit. Of some 83,000 tested, about 20% had one in any assay.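 Percent growth is the endpoint: 0 to 100 indicates growth inhibition (40 means 60% inhibition), 0 means no net growth, and negative values indicate cell death.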 Calls of active or inactive are those of the source. Rule for the calls: active = growth percent below 10; inactive = the rest.

Turning to `NC1=CC(=O)c2cccnc2C1=O`, the growth is -33.1% (active) in [1]; 59.2% (inactive) in [2]; 71.1% (inactive) in assay [3]; 14.6% (inactive) in assay [4]; -53.6% (active) in assay [5]; -31.3% (active) in assay [6]. The growth is -57.9% (active) in [7], 26.6% (inactive) in assay [8], 26.5% (inactive) in [9] and 76.7% (inactive) in assay [10].

As for `Cc1ccc(Cl)cc1N1CCN(C(=O)[C@@H]2C[C@@H]2c2ccc(F)cc2)CC1`, the growth in [1] was 84.2% (inactive); in [2] it was 73.6% (inactive); in assay [3], 93% (inactive); in [4], 100% (inactive); in [5] it was 99.7% (inactive); in [6], 74.9% (inactive). The growth in assay [7] was 69.3% (inactive); in [8], 77.7% (inactive); in assay [9], 93.6% (inactive); in [10] it was 107% (inactive).

Turning to `CCCNNC(=O)/C=C/c1ccc(CNCCc2c(C)[nH]c3ccccc23)cc1`, the growth in assay [1] was 38.6% [2.5 µM] (inactive); in [2], 33.6% [2.5 µM] (inactive); in [3], 15.9% [2.5 µM] (inactive); in assay [4] it was 3.81% [2.5 µM] (active); in [5], 23.8% [2.5 µM] (inactive); in [6], -5.2% [2.5 µM] (active). The growth in assay [7] was 19.7% [2.5 µM] (inactive); in assay [8] it was 14% [2.5 µM] (inactive); in [9] it was 22.8% [2.5 µM] (inactive); in [10], -55.7% [2.5 µM] (active).

As to `COc1ccc(/C=N\Nc2nc(SCC(C)C)nc(-c3ccc(OC)cc3)c2C#N)cc1`, the growth is 57.2% (inactive) in assay [1]; -14.8% (active) in assay [2]; 22.5% (inactive) in assay [3]; -2.99% (active) in [4]; -11.1% (active) in [5]; 15.1% (inactive) in [6]. Also, the growth is 54% (inactive) in assay [7], 11.4% (inactive) in assay [8], -48.2% (active) in assay [9] and 50.1% (inactive) in assay [10].

For the compound `Cc1ccc(/C=C2\COc3ccc(O)c(O)c3C2=O)cc1`, the growth in assay [1] was 29.1% (inactive); in [2], 61.5% (inactive); in assay [3], 31.3% (inactive); in assay [4] it was -1.56% (active); in [5], 8.32% (active); in assay [6] it was -18% (active). For the same compound, the growth in [7] is -74.8% (active); in assay [8], 27.4% (inactive); in [9], -71% (active); in [10] it was 30.2% (inactive).

With `COc1cc(-c2[nH]ncc2Nc2ccc(Cl)cc2)cc(OC)c1OC`, the growth is 55.5% (inactive) in [1]; 73.2% (inactive) in [2]; 64.2% (inactive) in assay [3]; 50.1% (inactive) in assay [4]; 73.6% (inactive) in assay [5]; 60% (inactive) in assay [6]. The growth in assay [7] was 51.5% (inactive); in assay [8], 67.6% (inactive); in assay [9] it was 64.3% (inactive); in assay [10], 107% (inactive).

Regarding `NS(=O)(=O)OCC1OC(n2cnc3cncnc32)C(O)C1O` (stereo not given), the growth in assay [1] was 6.16% [0.1 µM] (active) and 3.98% [0.1 µM] (active); in [2], 16.8% [0.1 µM] (inactive); in assay [3] it was -26.7% [0.1 µM] (active) and 12.1% [0.1 µM] (inactive); in assay [4], -21.5% [0.1 µM] (active) and -12.7% [0.1 µM] (active); in assay [5] it was 2.5% [0.1 µM] (active) and 0.409% [0.1 µM] (active); in [6], 10.2% [0.1 µM] (inactive) and 3.58% [0.1 µM] (active). Further, the growth in [7] is 2.73% [0.1 µM] (active) and -11.8% [0.1 µM] (active); in assay [8] it was 11.1% [0.1 µM] (inactive) and 13.4% [0.1 µM] (inactive); in assay [9] it was 8.57% [0.1 µM] (active) and 11.9% [0.1 µM] (inactive); in assay [10] it was 32.2% [0.1 µM] (inactive) and 27.1% [0.1 µM] (inactive).

Take `O=c1cc(N/N=C/c2ccc(F)cc2)c2cc(Cl)ccc2[nH]1`: the growth in [1] is 85.3% (inactive); in assay [2] it was 76.1% (inactive); in assay [3], 95.2% (inactive); in assay [4], 95% (inactive); in [5], 102% (inactive); in assay [6], -48.3% (active). The growth in [7] is 72.8% (inactive); in assay [8], 89.3% (inactive); in assay [9] it was 89.5% (inactive); in [10], 96.2% (inactive).

As for `COC(=O)c1nc(-c2ccccc2)oc1S(=O)(=O)N(C)CCO`, the growth in [1] was 90.9% (inactive); in [2], 90.8% (inactive); in [3], 94.6% (inactive); in assay [4], 103% (inactive); in assay [5], 105% (inactive); in assay [6], 41.7% (inactive). The growth in [7] is 32.7% (inactive); in [8], 91.2% (inactive); in assay [9], 57.9% (inactive); in [10] it was 48% (inactive).

As for `CCOC(=O)CC1CSC(c2cccc(Cl)c2)=N1` (stereo not given), the growth in assay [1] was 94.6% (inactive); in assay [2] it was 113% (inactive); in assay [3], 93.3% (inactive); in assay [4] it was 111% (inactive); in assay [5], 108% (inactive); in [6], 119% (inactive). Moreover, the growth is 101% (inactive) in assay [7], 95.3% (inactive) in assay [8], 84.8% (inactive) in assay [9] and 120% (inactive) in assay [10].

On to `O=C(c1cccc(Br)c1)N1CCN(c2ccnc3cc(Cl)ccc23)CC1`, for which the growth in assay [1] is 79.7% (inactive); in assay [2], 87.3% (inactive); in assay [3], 92% (inactive); in [4], 95.3% (inactive); in assay [5], 100% (inactive); in [6], 78.7% (inactive). The growth in [7] was 45.1% (inactive); in assay [8] it was 73.8% (inactive); in assay [9], 71.9% (inactive); in [10], 93.7% (inactive).

Take `Nc1n[nH]c2cccc(C#Cc3cccc(C(=O)Nc4ccc(CN5CCOCC5)c(C(F)(F)F)c4)c3)c12`: the growth is 33.6% (inactive) in [1]; 36.5% (inactive) in [2]; 72.2% (inactive) in assay [3]; 52.1% (inactive) in assay [4]; 44.5% (inactive) in [5]; 35.5% (inactive) in [6]. Besides, the growth in assay [7] is 41.9% (inactive); in assay [8], 43.4% (inactive); in assay [9], 8.57% (active); in assay [10], 13.1% (inactive).

Regarding `O=C(Nc1ccc2ncsc2c1)c1csc(Nc2ccc3[nH]ncc3c2)n1`, the growth in assay [1] was 62% (inactive); in assay [2] it was 59% (inactive); in [3] it was 51.5% (inactive); in assay [4], 61.7% (inactive); in assay [5], 19.5% (inactive); in [6], 67.5% (inactive). Also, the growth was 24.7% (inactive) in assay [7], 44.3% (inactive) in [8], 42.8% (inactive) in assay [9] and 31.2% (inactive) in assay [10].

(Values after PubChem BioAssay (NCI).)
